Experimental data from PubChem BioAssay AID1159580 (chemical genetic matrix, 2015).
Several values for one entry are separate records, joined by “and”; a condition that tells them apart may be missing. Equal entries are not always repeated. Among all 5,500 compounds or so, about 2,000 (36%) were called active. Not shown: some 18% with an inconclusive outcome. Rule as the data show it: active = normalized growth mostly below about 0.91 (no sharp cut-off); inconclusive = no clear call, values can overlap the other calls; inactive = mostly above about 0.92. The list shows a part of the results.

Assay: chemical genetic growth profiling, strain panel (AID 1159580);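 also: tested at 20 µM; growth read once vehicle control cultures reached saturation at 30 °C; 1 = growth at the plate median or of vehicle wells; lower values mean less growth of the strain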
Conditions: S. cerevisiae deletion strains, growth OD

Measured: normalized growth

COC(C)(C)CCC[C@H](C)C/C=C/C(C)=C/C(=O)OC(C)C
inactive: locus YAL013W, strain DEP1, hits give low values 0.998 | locus YAL021C, strain ccr4, hits give low values 1.03 | locus YAL026C, strain drs2, hits give low values 1.01 | locus YAL030W, strain snc1, hits give low values 1.03 | locus YBL061C, strain skt5, hits give low values 1.02 | locus YBR009C, strain hhf1, hits give low values 1.01 | locus YBR021W, strain FUR4, hits give low values 0.985 | locus YBR023C, strain chs3, hits give low values 1.02 | locus YBR171W, strain sec66, hits give low values 1.02 | locus YBR229C, strain ROT2, hits give low values 1 | locus YBR231C, strain swc5, hits give low values 1 | locus YBR279W, strain paf1, hits give low values 1 | locus YCL011C, strain gbp2, hits give low values 1.02 | locus YCL016C, strain dcc1, hits give low values 1.01 | locus YCL029C, strain bik1, hits give low values 1.05 | locus YCL061C, strain MRC1, hits give low values 1.02 | locus YCL069W, strain vba3, hits give low values 1.03 | locus YCR088W, strain abp1, hits give low values 1.02 | locus YDL005C, strain med2, hits give low values 1 | locus YDL035C, strain GPR1, hits give low values 1 | locus YDL040C, strain nat1, hits give low values 1 | locus YDL074C, strain BRE1, hits give low values 0.998 | locus YDL101C, strain DUN1, hits give low values 1.01 | locus YDL134C, strain PPH21, hits give low values 1.01 | locus YDL185W, strain tfp1, hits give low values 1.01 | locus YDL192W, strain arf1, hits give low values 1.03 | locus YDR001C, strain nth1, hits give low values 1.02 | locus YDR069C, strain doa4, hits give low values 1.01 | locus YDR101C, strain arx1, hits give low values 1.02 | locus YDR137W, strain rgp1, hits give low values 1.09 | locus YDR150W, strain NUM1, hits give low values 0.994 | locus YDR159W, strain sac3, hits give low values 1.03 | locus YDR162C, strain NBP2, hits give low values 1 | locus YDR195W, strain ref2 0.99 | locus YDR297W, strain sur2, hits give low values 1.02 | locus YDR318W, strain mcm21, hits give low values 1.03 | locus YDR334W, strain swr1, hits give low values 1.02 | locus YDR335W, strain msn5, hits give low values 1.03 | locus YDR388W, hits give low values 1.02 | locus YDR392W, strain spt3, hits give low values 1.05 | locus YDR502C, strain sam2, hits give low values 1.03 | locus YEL003W, strain gim4, hits give low values 1.01 | locus YEL037C, strain rad23, hits give low values 1.01 | locus YEL061C, strain CIN8 (second series), hits give low values 1.02 | locus YEL061C, strain CIN8, hits give low values 0.999 | locus YER015W, strain faa2, hits give low values 1.01 | locus YER016W, strain bim1, hits give low values 1.02 | locus YER110C, hits give low values 1.03 | locus YER111C, strain swi4, hits give low values 1.01 | locus YER155C, strain BEM2 (second series), hits give low values 1.01 | locus YER155C, strain BEM2, hits give low values 0.99 | locus YER167W, strain BCK2, hits give low values 1.01 | locus YFR010W, strain ubp6, hits give low values 1 | locus YGL078C, strain dbp3, hits give low values 1.02 | locus YGL086W, strain mad1, hits give low values 1 | locus YGL167C, strain pmr1, hits give low values 1.02 | locus YGL173C, strain kem1, hits give low values 1.02 | locus YGL227W, strain vid30, hits give low values 1.05 | locus YGL240W, strain doc1, hits give low values 1.03 | locus YGL248W, strain PDE1, hits give low values 1.01 | locus YGL253W, strain hxk2, hits give low values 1 | locus YGR078C, strain PAC10, hits give low values 1.01 | locus YGR135W, strain pre9, hits give low values 1.04 | locus YGR229C, strain SMI1, hits give low values 1.03 | locus YGR252W, strain gcn5, hits give low values 1.06 | locus YHR013C, strain ard1, hits give low values 1.03 | locus YHR027C, strain rpn1, hits give low values 1 | locus YHR030C, strain SLT2, hits give low values 1 and 0.961 | locus YHR079C, strain IRE1 (second series), hits give low values 1.01 | locus YHR079C, strain IRE1, hits give low values 0.942 | locus YHR094C, strain hxt1, hits give low values 1.01 | locus YHR129C, strain ARP1, hits give low values 0.998 | locus YHR142W, strain chs7, hits give low values 0.979 | locus YHR200W, strain rpn10, hits give low values 1.02 | locus YIL066C, strain RNR3, hits give low values 1.01 | locus YIL073C, strain SPO22, hits give low values 1.08 | locus YIL125W, strain kgd1, hits give low values 1.01 | locus YIR030C, strain dcg1, hits give low values 1.03 | locus YJL092W, strain hpr5, hits give low values 1.03 | locus YJL095W, strain BCK1 (second series), hits give low values 1.02 | locus YJL095W, strain BCK1, hits give low values 1.03 and 0.955 | locus YJL115W, strain asf1, hits give low values 1.02 | locus YJL129C, strain trk1, hits give low values 0.942 | locus YJL134W, strain LCB3, hits give low values 1 | locus YJL154C, strain vps35, hits give low values 1.01 | locus YJL164C, strain tpk1, hits give low values 1 | locus YJL166W, strain qcr8, hits give low values 1.02 | locus YJL168C, strain set2, hits give low values 1.02 | locus YJL187C, strain SWE1 (second series), hits give low values 1.02 | locus YJR043C, strain POL32, hits give low values 1.01 | locus YJR066W, strain TOR1, hits give low values 0.892
